Source: PubChem BioAssay (Tox21)
Inconclusive results are not listed. A number with no mark means an inactive call. The source made the active and inactive calls. The call rests on the fitted dose curve; in most records, active means well fitted cell-killing curve with a large enough effect in the repeat runs; inconclusive means weak or mixed curves, or effect the other way; inactive means no such curve, though single readings can be large or run the other way.

Test: qHTS assay to identify small molecule antagonists of the progesterone receptor (PR) signaling pathway - cell viability counter screen (AID 1346798); further: nearly all actives have a fitted effect of over 50% in size
Settings: PR-UAS-bla HEK293T viability, CellTiter-Glo luminescence, 16 h; series mostly up to 92.4 µM; activity change, negative = cytotoxicity: at the top concentration
From the text: National Center for Advancing Translational Sciences [NCATS]
NIH Chemical Genomics Center [NCGC]
U.S. Environmental Protection Agency [EPA]
National Institutes of Environmental Health Sciences [NIEHS]
National Toxicology Program [NTP]
U.S. Food and Drug Administration [FDA]
Progesterone receptor (PR), a nuclear hormone receptor, plays an important role in development, metabolic homeostasis and reproduction. It is activated by the steroid hormone progesterone. Endocrine disrupting chemicals (EDCs) and their interactions with steroid hormone receptors like PR causes disruption of normal endocrine function. To identify the compounds that inhibit PR signaling, a PR-UAS-bla GripTite cell line i.e. PR-UAS-bla HEK293T (Invitrogen, Carlsbad, CA, USA) containing a beta-lactamase reporter gene under the control of an UAS response element was used to screen Tox21 10K compound library. The cytotoxicity of the Tox21 compound library against the PR-bla cell line was tested in parallel by measuring the cell viability using CellTiter-Glo assay in the same wells.
Tox21 Assay Protocol Summary:
PR-UAS-bla HEK293T cells were dispensed at 3,000 cells/4 uL of assay medium containing 2% charcoal stripped FBS per well into black wall/clear-bottom 1536-well plates using a Multidrop Combi (ThermoFisher Scientific, Waltham, MA) dispenser. After the assay plates were incubated at a 37C and 5% CO2 for 4 hr, 23 nL of compounds dissolved in DMSO, positive controls or DMSO only was transferred to the assay plate by a Pintool station (Kalypsys, San Diego, CA), followed by addition of 1 uL of R5020 in assay medium using a Flying Reagent Dispenser (FRD, Aurora Discovery, San Diego, CA). The plates were incubated at 37C and 5% CO2 for 16 hr. Then 1 uL of LiveBLAzer B/G FRET substrate was added using a Flying Reagent Dispenser, the plates were incubated at room temperature for 2 hours, and fluorescence intensity was measured by an Envision plate reader (PerkinElmer, Shelton, CT). For cell viability readout that measures cytotoxicity, 4 uL/well of CellTiter-Glo reagent was added into the assay plates using a FRD. After 30 min incubation at room temperature, the luminescence intensity in the plates was measured using a ViewLux (PerkinElmer) plate reader.
On the % scale 0 is the no-effect control and ±100 the full control effect; potency means the concentration at half of the fitted maximal effect.

SMILES | activity change, negative = cytotoxicity | Potency
N#Cc1c2ccccc2cc2ccccc12 | -0.514% | –
O=C(NC(=O)c1c(F)cccc1F)Nc1ccc(Oc2ccc(C(F)(F)F)cc2Cl)cc1F | 19.1% | –
COC(=O)C(C)N(C(=O)c1ccco1)c1c(C)cccc1C (stereo not given) | -17.3% | –
COC(=O)c1ccccc1S(=O)(=O)NC(=O)Nc1nc(C)nc(OC)n1 | -4.43% | –
CCCN | 10.2% | –
NC(=O)C(Cl)Cl | 3.06% | –
Cc1nn(-c2cc(NS(C)(=O)=O)c(Cl)cc2Cl)c(=O)n1C(F)F | -7.94% | –
CSC(C)(C)/C=N/O | -1.54% | –
COP(=O)(OC)Oc1ccc([N+](=O)[O-])cc1 | -11.8% | –
CSC(=O)c1c(C(F)F)nc(C(F)(F)F)c(C(=O)SC)c1CC(C)C | 7.35% | –
c1ccc(N=NNc2ccccc2)cc1 | -15.3% | –
[O]=[Cr](=[O])([OH])[O][Cr](=[O])(=[O])[OH] | -0.327% | –
CNC(C)(C)Cc1ccccc1 | -9.81% [at 42.5 µM] | –
CCC(OC(C)=O)C(CC(C)NC)(c1ccccc1)c1ccccc1 (stereo not given) | – | 54.9 µM (active)
COc1c2c(cc3c1OCO3)CCN(C)C2 | -8.14% [at 42.5 µM] | –
COCCC#N | 11% | –
CC(=O)C(Cl)C(=O)N(C)C (stereo not given) | -7.38% | –
O=c1c2ccccc2c(=O)c2c1cc(Cl)c1[nH]c3c([nH]c12)c(Cl)cc1c(=O)c2ccccc2c(=O)c13 | -6.84% | –
Nc1cc(Cl)ccc1Cl | 2.53% | –
CN1C2CCC(C)(C)C1CC(OC(=O)C(O)(c1cccs1)c1cccs1)C2 (stereo not given) | -21% [at 42.5 µM] | –

SMILES | activity change, negative = cytotoxicity | Potency
CC(C)(C)c1ccc(OP(=O)(Oc2ccccc2)Oc2ccccc2)cc1 | 0.206% | –
O=[N+]([O-])c1cccc2cccc([N+](=O)[O-])c12 | 5.32% | –
Cc1cccc(Cc2cnc[nH]2)c1C | 1.99% [at 42.5 µM] | –
CC1CN1 (stereo not given) | 13.6% | –
Oc1ccc(Cl)c(Cl)c1 | -12.6% | –
O=C(O)[C@H](O)[C@@H](O)C(=O)O | 1.79% | –
N#CSCc1ccccc1 | 22.1% | –
CCCCC/C=C\C/C=C\C/C=C\C/C=C\CCCC(=O)NCC(=O)O | -12.8% [at 42.5 µM] | –
C[C@]12CC[C@H]3[C@@H](CCC4=CC(=O)CC[C@@H]43)[C@@H]1CC[C@@H]2OC(=O)CCc1ccco1 | 4.77% [at 42.5 µM] | –
CCC(C)Br (stereo not given) | -4.34% | –
O=C(Cl)c1ccccc1F | 1.01% | –
ClC(Cl)C(Cl)(Cl)Cl | 17.3% | –
COc1nc(C)nc(NC(=O)NS(=O)(=O)c2ccccc2Cl)n1 | 3.89% | –
C=CC(=C)C | 11.1% | –
Cc1ccc([N+](=O)[O-])[c]2c1[O][Hg]2 | – | 4.22 µM (active)
C=C(C)C(=O)[O][Sn]([CH2]CCC)([CH2]CCC)[CH2]CCC | – | 3.44 µM (active)
CN/C(=N\[N+](=O)[O-])NCc1cnc(Cl)s1 | -22.2% | –
O=[N+]([O-])c1ccccc1-c1ccccc1 | -0.411% | –
CC1CCCC1 | 15.5% | –
CC(C)=CCN1CC[C@@]2(C)c3cc(O)ccc3C[C@@H]1[C@@H]2C | -14.8% | –
